Assay results: PubChem BioAssay (NCATS)
Records with an inconclusive call do not appear. The source made the active and inactive calls. Unless noted, calls come from the whole dose curve; as a rule, active = well fitted cell-killing curve with a large enough effect; inconclusive = small, poorly fitted or top-dose-only effect, or effect the other way; inactive = no such curve, though single readings can be large or run the other way.

Columns and labels:
[1] = Quantitative High-Throughput drug screen in 47 multiple myeloma cell lines against the NCATS MIPE library collection: KMS28PE_JCRB cell viability assay (AID 1918983); note: nearly all actives have a fitted effect of over 35% in size
Procedure, shortened: (§1)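 500 cells/well; MIPE 4.0 drugs pin-transferred; 48 h, 37C, 5% CO2. CellTiter-Glo, 5 min RT, luminescence. Controls: DMSO 100%, media 0%.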

[2] = Quantitative High-Throughput drug screen in 47 multiple myeloma cell lines against the NCATS MIPE library collection: L363_DSMZ cell viability assay (AID 1918984); note: nearly all actives have a fitted effect of over 40% in size
Procedure, shortened: as §1

[3] = Quantitative High-Throughput drug screen in 47 multiple myeloma cell lines against the NCATS MIPE library collection: KMS34_JCRB cell viability assay (AID 1918985); note: nearly all actives have a fitted effect of over 40% in size
Procedure, shortened: as §1

[4] = Quantitative High-Throughput drug screen in 47 multiple myeloma cell lines against the NCATS MIPE library collection: OCIMY7_PLB cell viability assay (AID 1918987); note: nearly all actives have a fitted effect of over 65% in size
Procedure, shortened: as §1

[5] = Quantitative High-Throughput drug screen in 47 multiple myeloma cell lines against the NCATS MIPE library collection: OCIMY5_PLB cell viability assay (AID 1918988); note: nearly all actives have a fitted effect of over 65% in size
Procedure, shortened: as §1

[6] = Quantitative High-Throughput drug screen in 47 multiple myeloma cell lines against the NCATS MIPE library collection: OPM1_PLB cell viability assay (AID 1918989); note: nearly all actives have a fitted effect of over 40% in size
Procedure, shortened: as §1

[7] = Quantitative High-Throughput drug screen in 47 multiple myeloma cell lines against the NCATS MIPE library collection: U266_ATCC cell viability assay (AID 1919864); note: nearly all actives have a fitted effect of over 35% in size
Procedure, shortened: as §1

[8] = Quantitative High-Throughput drug screen in 47 multiple myeloma cell lines against the NCATS MIPE library collection: XG6_PLB cell viability assay (AID 1919865); note: nearly all actives have a fitted effect of over 40% in size
Procedure, shortened: as §1

[9] = Quantitative High-Throughput drug screen in 47 multiple myeloma cell lines against the NCATS MIPE library collection: XG1_PLB cell viability assay (AID 1919866); note: nearly all actives have a fitted effect of over 35% in size
Procedure, shortened: as §1

[10] = Quantitative High-Throughput drug screen in 47 multiple myeloma cell lines against the NCATS MIPE library collection: VP6_DJ cell viability assay (AID 1919867); note: nearly all actives have a fitted effect of over 40% in size
Procedure, shortened: as §1

[11] = Quantitative High-Throughput drug screen in 47 multiple myeloma cell lines against the NCATS MIPE library collection: PE2_PLB cell viability assay (AID 1919869); note: nearly all actives have a fitted effect of over 35% in size
Procedure, shortened: as §1

[12] = Quantitative High-Throughput drug screen in 47 multiple myeloma cell lines against the NCATS MIPE library collection: PCM6_Riken cell viability assay (AID 1919870); note: nearly all actives have a fitted effect of over 30% in size
Procedure, shortened: as §1

[13] = Quantitative High-Throughput drug screen in 47 multiple myeloma cell lines against the NCATS MIPE library collection: RPMI8226_ATCC cell viability assay (AID 1919871); note: nearly all actives have a fitted effect of over 30% in size
Procedure, shortened: as §1

[14] = Quantitative High-Throughput drug screen in 47 multiple myeloma cell lines against the NCATS MIPE library collection: OPM2_DSMZ cell viability assay (AID 1919872); note: nearly all actives have a fitted effect of over 30% in size
Procedure, shortened: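 We plated 500 myeloma cells per well, pinned in MIPE 4.0 compounds, and incubated for 48 hours at 37C. ATP was then quantified with CellTiter-Glo, with DMSO and media-only wells defining 100% and 0%.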

[15] = Quantitative High-Throughput drug screen in 47 multiple myeloma cell lines against the NCATS MIPE library collection: KMS11_JCRBsus cell viability assay (AID 1919873); note: nearly all actives have a fitted effect of over 50% in size
Procedure, shortened: as §1

[16] = Quantitative High-Throughput drug screen in 47 multiple myeloma cell lines against the NCATS MIPE library collection: KMS28BM_JCRB cell viability assay (AID 1919874); note: nearly all actives have a fitted effect of over 35% in size
Procedure, shortened: as §1

[17] = qHTS drug screen for cell cycle checkpoint inhibitors in PARPi-resistant BRCA-mutant ovarian cancer cell lines. (AID 1963452; calls by dose curve); conditions: PEO1/OlaR viability, CellTiter-Glo luminescence, 96 h; for Z-AUC: stronger effect = lower value
Procedure, shortened: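 PEO1, PEO4 and PEO1/OlaR ovarian cancer cells, 600 per well, exposed 96 h at 37C to a dilution series. Viability read by CellTiter-Glo luminescence, normalized to DMSO and empty wells; activity summarized as Z-AUC.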

[18] = Quantitative High-Throughput drug screen in 47 multiple myeloma cell lines against the NCATS MIPE library collection: SKMM1_PLB cell viability assay (AID 1919863); conditions: SKMM1 myeloma viability, CellTiter-Glo ATP, 48 h; viability: stronger effect = lower value; note: nearly all actives have a fitted effect of over 35% in size
Procedure, shortened: as §1

[19] = Quantitative High-Throughput drug screen in 47 multiple myeloma cell lines against the NCATS MIPE library collection: UTMC2_PLB cell viability assay (AID 1919868); conditions: CellTiter-Glo ATP luminescence, 48 h; viability (% of DMSO control): at 45.8 µM (top of the series) unless noted; note: nearly all actives have a fitted effect of over 55% in size
Procedure, shortened: as §1

[20] = qHTS for identification of novel therapeutic agents for treatment of microphthalmiaassociated transcription factor (MiT) renal cell carcinoma (RCC) (AID 1963991; calls by dose curve;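 for z-score: curves scaled with 100% = DMSO viability and 0% = empty wells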); conditions: CellTiter-Glo, 48 h; for Potency: active = Z-AUC below -0.8 in all three lines; for z-score: stronger effect = lower value
Procedure, shortened: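 UOK109/UOK124/UOK145 (TFE3 fusions, three partners); 500 cells/well; MIPE v4.0, 1912 cpds, 11 conc.; 48 h, 37 C; CellTiter-Glo, 15 min RT; lum. Norm.: DMSO 100%, empty 0%.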

[21] = measured here: PEO1 parental Z-AUC
[22] = TFE3-RCC UOK109 viability, measured here: UOK109 Z-AUC
[23] = TFE3-RCC viability, measured here: UOK124 Z-AUC
[24] = TFE3-RCC viability, measured here: UOK145 Z-AUC
Potency is the fitted concentration of half-maximal effect.

COc1cc(C(=O)N2CCC(N3CCN(C)CC3)CC2)ccc1Nc1ncc2c(n1)N(C)c1ccccc1C(=O)N2C
-0.239: Z-AUC [17, 21]
-1.55: Z-AUC ([17]; measured here: PEO4 Z-AUC)
inactive: Z-AUC [17] -0.667
active: Potency [1] 3320 nM | Potency [2] 4690 nM | Potency [3] 2640 nM | Potency [4] 2960 nM | Potency [5] 2090 nM | Potency [6] 1870 nM | Potency [7] 2090 nM | Potency [8] 5260 nM | Potency [9] 2640 nM | Potency [10] 1180 nM | Potency [11] 5260 nM | Potency [12] 14800 nM | Potency [13] 10500 nM | Potency [14] 10500 nM | Potency [15] 1660 nM | Potency [16] 3320 nM

Cc1ccc(NC(=O)C2(c3ccc4c(c3)OC(F)(F)O4)CC2)nc1-c1cccc(C(=O)O)c1
-1.92: z-score [20, 23]
0.515: Z-AUC ([17]; measured here: PEO4 Z-AUC)
-1.79: z-score [20, 24]
active: Potency [1] 41.8 nM | Potency [2] 29.6 nM | Potency [3] 93.5 nM | Potency [4] 132 nM | Potency [5] 46.9 nM | Potency [18] 74.3 nM | Potency [7] 29.6 nM | Potency [8] 66.2 nM | Potency [9] 46.9 nM | Potency [10] 46.9 nM | Potency [19] 83.3 nM | Potency [11] 105 nM | Potency [12] 33.2 nM | Potency [13] 93.5 nM | Potency [14] 74.3 nM | Potency ([20]; TFE3-RCC UOK109 viability) 235 nM
-2.27: z-score [20, 22]
inactive: Z-AUC [17] 0.456
0.813: Z-AUC [17, 21]

Fc1cc(-c2cccc3ncc(-c4cnn(C5CCNCC5)c4)nc23)cc(F)c1CN1CCOCC1
active: Potency [1] 23500 nM | Potency [2] 6620 nM | Potency [3] 14800 nM | Potency [4] 6620 nM | Potency [5] 16600 nM | Potency [6] 8330 nM | Potency [8] 7430 nM | Potency [9] 7430 nM | Potency [10] 9350 nM | Potency [11] 8330 nM | Potency [12] 7430 nM | Potency [13] 20900 nM | Potency [15] 9350 nM | Potency [16] 26400 nM

COc1ccc2c(c1)CC[C@@H](CN(C)CC(=O)O)[C@H]2c1ccccc1
1.29: Z-AUC ([17]; measured here: PEO4 Z-AUC)
inactive: Z-AUC [17] 0.47
1.17: Z-AUC [17, 21]
active: Potency [1] 4180 nM | Potency [2] 1660 nM | Potency [3] 4690 nM | Potency [4] 833 nM | Potency [5] 1480 nM | Potency [6] 10500 nM | Potency [18] 1050 nM | Potency [8] 833 nM | Potency [9] 833 nM | Potency [10] 1870 nM | Potency [12] 1660 nM | Potency [13] 2640 nM | Potency [14] 8330 nM | Potency [15] 662 nM

COc1cc(OC2CCN(C)CC2)ccc1Nc1ncc2c(n1)n(C1CCCC1)c(=O)n2C
0.275: Z-AUC ([17]; measured here: PEO4 Z-AUC)
inactive: Z-AUC [17] 0.704
0.287: Z-AUC [17, 21]
active: Potency [1] 16600 nM | Potency [2] 7430 nM | Potency [3] 16600 nM | Potency [4] 2960 nM | Potency [5] 9350 nM | Potency [6] 7430 nM | Potency [7] 14800 nM | Potency [8] 4690 nM | Potency [9] 4690 nM | Potency [10] 4180 nM | Potency [19] 7430 nM | Potency [11] 9350 nM | Potency [12] 10500 nM | Potency [15] 16600 nM | Potency [16] 16600 nM

Cc1ccc(C(=O)Nc2ccc(CN3CCN(C)CC3)c(C(F)(F)F)c2)cc1C#Cc1cnc2cccnn12
inactive: Z-AUC [17] -2.19
-0.606: Z-AUC ([17]; measured here: PEO4 Z-AUC)
-1.43: Z-AUC [17, 21]
active: Potency [1] 5900 nM | Potency [2] 833 nM | Potency [3] 3320 nM | Potency [4] 264 nM | Potency [5] 1480 nM | Potency [6] 590 nM | Potency [18] 5900 nM | Potency [8] 662 nM | Potency [9] 1320 nM | Potency [10] 1320 nM | Potency [11] 935 nM | Potency [13] 11800 nM | Potency [14] 5260 nM | Potency [15] 1480 nM | Potency [16] 7430 nM

O=C(Nc1ncc(-c2cc(C(F)F)nn2-c2c(Cl)cccc2Cl)s1)C1CC1
-1.27: z-score [20, 24]
-1.43: z-score [20, 23]
-1.31: Z-AUC ([17]; measured here: PEO4 Z-AUC)
-1.49: Z-AUC [17, 21]
-1.06: z-score [20, 22]
active: Potency [1] 935 nM | Potency [2] 235 nM | Potency [3] 264 nM | Potency [4] 166 nM | Potency [5] 296 nM | Potency [18] 332 nM | Potency [7] 2960 nM | Potency [8] 187 nM | Potency [9] 105 nM | Potency [10] 418 nM | Potency [19] 526 nM | Potency [11] 590 nM | Potency [12] 662 nM | Potency [13] 1660 nM | Potency [14] 1050 nM | Potency [15] 187 nM | Potency [16] 296 nM | Potency ([20]; TFE3-RCC UOK109 viability) 935 nM
inactive: Z-AUC [17] -1.34

O=C(Nc1cc(C(F)(F)F)cc(C(F)(F)F)c1)c1cc(Cl)ccc1O
-1.54: Z-AUC ([17]; measured here: PEO4 Z-AUC)
-1.74: z-score [20, 22]
-1.95: z-score [20, 24]
active: Potency [1] 1660 nM | Potency [2] 833 nM | Potency [3] 1480 nM | Potency [4] 1870 nM | Potency [5] 2350 nM | Potency [6] 833 nM | Potency [7] 1480 nM | Potency [8] 935 nM | Potency [9] 935 nM | Potency [10] 526 nM | Potency [11] 590 nM | Potency [13] 662 nM | Potency [14] 1320 nM | Potency [15] 332 nM | Potency [16] 833 nM | Potency [17] 977 nM | Potency ([20]; TFE3-RCC UOK109 viability) 1180 nM
-1.08: z-score [20, 23]
-1.29: Z-AUC [17, 21]
